19 molecules from ChEMBL document CHEMBL2218924, “A broad activity screen in support of a chemogenomic map for kinase signalling research and drug discovery” (Biochem J, 2013) can be followed below.

Assay [1] concerns the target T1, Serine/threonine-protein kinase Chk1 (Homo sapiens) (UniProt O14757).
T1 sequence (whole entry): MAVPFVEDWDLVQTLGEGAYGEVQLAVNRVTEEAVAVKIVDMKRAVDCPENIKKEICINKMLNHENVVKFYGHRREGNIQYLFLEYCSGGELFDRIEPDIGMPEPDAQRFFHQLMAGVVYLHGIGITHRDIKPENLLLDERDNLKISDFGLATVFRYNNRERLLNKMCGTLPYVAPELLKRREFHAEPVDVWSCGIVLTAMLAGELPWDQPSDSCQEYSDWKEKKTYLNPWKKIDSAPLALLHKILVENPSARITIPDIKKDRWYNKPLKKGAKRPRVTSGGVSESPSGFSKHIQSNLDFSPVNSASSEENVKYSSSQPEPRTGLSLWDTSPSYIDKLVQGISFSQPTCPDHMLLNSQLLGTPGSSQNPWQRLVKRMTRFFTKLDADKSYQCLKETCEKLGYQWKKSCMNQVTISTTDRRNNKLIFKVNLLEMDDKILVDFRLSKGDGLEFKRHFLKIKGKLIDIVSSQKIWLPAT
The conditions noted are these: at 1 µM.

Assay [2] concerns the target T1, Serine/threonine-protein kinase Chk1 (Homo sapiens). To be noted: at 10 µM.
The target in assay [3] is Serine/threonine-protein kinase Chk2 (Homo sapiens) (UniProt O96017). The conditions noted are these: at 1 µM.
The target is the same in assay [4]. To be noted: at 10 µM.
Assay [5] deals with Casein kinase I isoform gamma-1 (Homo sapiens) (UniProt Q9HCP0). The conditions noted are these: at 1 µM.
Assay [6] shares this target. To be noted: at 10 µM.
The target in assay [7] is Casein kinase I isoform delta (Homo sapiens) (UniProt P48730). To be noted: at 1 µM.
For assay [8] the target is unchanged. To be noted: at 10 µM.
Assay [9] addresses T2, Casein kinase II (Homo sapiens) (UniProt P67870+P68400+P19784). The conditions noted are these: at 1 µM.
Assay [10] concerns the target T2, Casein kinase II (Homo sapiens). The conditions noted are these: at 10 µM.
For assay [11], the target named is Casein kinase II subunit alpha' (Homo sapiens) (UniProt P19784). To be noted: at 1 µM.
Assay [12] has the same target. To be noted: at 10 µM.
For assay [13], the target named is Dual specificity protein kinase CLK2 (Homo sapiens) (UniProt P49760). The conditions noted are these: at 1 µM.
Assay [14] shares this target. To be noted: at 10 µM.
Assay [15] addresses Dual specificity protein kinase CLK3 (Homo sapiens) (UniProt P49761). To be noted: at 1 µM.
Assay [16] shares this target. To be noted: at 10 µM.
Assay [17] concerns the target Tyrosine-protein kinase CSK (Homo sapiens) (UniProt P41240). To be noted: at 10 µM.
For assay [18], the target named is T3, CDK9/cyclin T1 (Homo sapiens) (UniProt O60563+P50750). The conditions noted are these: at 1 µM.
The target in assay [19] is T3, CDK9/cyclin T1 (Homo sapiens). The conditions noted are these: at 10 µM.
Assay [20] has as its target Tyrosine-protein kinase CSK (Homo sapiens) (UniProt P41240). To be noted: at 1 µM.

Sequence of Casein kinase I isoform gamma-1 (Homo sapiens) (Q9HCP0 whole entry, looked up, canonical isoform): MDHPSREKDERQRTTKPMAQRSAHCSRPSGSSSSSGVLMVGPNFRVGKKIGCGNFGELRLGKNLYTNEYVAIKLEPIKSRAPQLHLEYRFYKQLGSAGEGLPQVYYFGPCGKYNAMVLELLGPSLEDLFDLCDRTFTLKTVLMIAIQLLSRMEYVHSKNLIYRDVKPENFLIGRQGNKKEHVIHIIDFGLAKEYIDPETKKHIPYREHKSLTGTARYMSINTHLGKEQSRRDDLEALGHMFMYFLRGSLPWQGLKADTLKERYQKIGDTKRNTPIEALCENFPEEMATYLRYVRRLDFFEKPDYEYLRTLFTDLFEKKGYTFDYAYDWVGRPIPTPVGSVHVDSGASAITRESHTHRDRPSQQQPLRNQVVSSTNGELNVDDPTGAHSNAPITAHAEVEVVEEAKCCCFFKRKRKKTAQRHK
Sequence of Casein kinase I isoform delta (Homo sapiens) (P48730 whole entry, looked up, canonical isoform): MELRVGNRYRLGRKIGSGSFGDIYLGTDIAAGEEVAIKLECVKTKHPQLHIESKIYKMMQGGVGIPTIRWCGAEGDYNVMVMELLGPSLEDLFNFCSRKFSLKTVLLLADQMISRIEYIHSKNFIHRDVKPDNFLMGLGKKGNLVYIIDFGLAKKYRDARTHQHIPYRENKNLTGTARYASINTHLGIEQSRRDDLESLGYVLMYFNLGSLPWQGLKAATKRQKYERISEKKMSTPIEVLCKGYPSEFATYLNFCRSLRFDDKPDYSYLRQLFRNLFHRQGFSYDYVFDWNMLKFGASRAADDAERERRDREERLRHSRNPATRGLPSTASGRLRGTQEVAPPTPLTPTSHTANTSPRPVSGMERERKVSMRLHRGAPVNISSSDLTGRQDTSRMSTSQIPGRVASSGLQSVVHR
Sequence of Casein kinase II subunit alpha' (Homo sapiens) (P19784 whole entry, looked up): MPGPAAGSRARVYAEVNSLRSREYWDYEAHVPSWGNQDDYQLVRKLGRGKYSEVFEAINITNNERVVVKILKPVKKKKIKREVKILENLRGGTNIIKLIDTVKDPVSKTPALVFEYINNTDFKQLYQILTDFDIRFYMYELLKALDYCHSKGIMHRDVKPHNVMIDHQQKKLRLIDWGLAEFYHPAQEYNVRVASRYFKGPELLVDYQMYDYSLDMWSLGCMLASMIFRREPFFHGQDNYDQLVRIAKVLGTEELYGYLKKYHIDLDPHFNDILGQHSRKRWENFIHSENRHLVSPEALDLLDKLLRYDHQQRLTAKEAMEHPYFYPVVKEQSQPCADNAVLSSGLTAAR
T2 sequence (P19784 whole entry, looked up): as above
T2 sequence (P67870 whole entry, looked up): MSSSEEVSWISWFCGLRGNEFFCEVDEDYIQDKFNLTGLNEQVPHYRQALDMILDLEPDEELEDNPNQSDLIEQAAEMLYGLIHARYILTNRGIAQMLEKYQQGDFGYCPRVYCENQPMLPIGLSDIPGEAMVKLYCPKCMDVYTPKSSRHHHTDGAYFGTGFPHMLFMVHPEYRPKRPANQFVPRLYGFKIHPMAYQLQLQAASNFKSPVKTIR
T2 sequence (P68400 whole entry, looked up): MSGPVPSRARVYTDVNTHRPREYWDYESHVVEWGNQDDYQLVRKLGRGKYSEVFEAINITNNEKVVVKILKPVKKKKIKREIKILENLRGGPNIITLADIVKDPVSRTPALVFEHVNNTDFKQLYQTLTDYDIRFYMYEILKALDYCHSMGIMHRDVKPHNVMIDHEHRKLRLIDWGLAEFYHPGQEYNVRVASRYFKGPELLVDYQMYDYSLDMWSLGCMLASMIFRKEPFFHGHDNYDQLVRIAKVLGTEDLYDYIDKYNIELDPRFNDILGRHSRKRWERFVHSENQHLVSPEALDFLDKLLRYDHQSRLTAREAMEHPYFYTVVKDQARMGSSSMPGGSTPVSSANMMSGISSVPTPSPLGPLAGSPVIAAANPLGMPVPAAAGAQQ
Sequence of Dual specificity protein kinase CLK3 (Homo sapiens) (P49761 whole entry, looked up): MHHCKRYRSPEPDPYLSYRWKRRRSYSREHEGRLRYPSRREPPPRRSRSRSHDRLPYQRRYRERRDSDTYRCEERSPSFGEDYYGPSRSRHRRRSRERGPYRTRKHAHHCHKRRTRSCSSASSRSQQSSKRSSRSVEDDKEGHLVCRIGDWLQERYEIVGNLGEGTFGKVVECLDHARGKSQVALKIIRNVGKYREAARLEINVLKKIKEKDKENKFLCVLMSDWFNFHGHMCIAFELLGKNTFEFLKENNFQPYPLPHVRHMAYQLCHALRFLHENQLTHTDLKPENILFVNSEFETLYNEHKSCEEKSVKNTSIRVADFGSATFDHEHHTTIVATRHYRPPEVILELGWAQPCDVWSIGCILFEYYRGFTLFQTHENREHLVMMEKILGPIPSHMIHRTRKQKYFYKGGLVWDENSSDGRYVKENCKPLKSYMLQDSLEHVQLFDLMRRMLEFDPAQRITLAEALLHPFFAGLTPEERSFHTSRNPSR
Sequence of Tyrosine-protein kinase CSK (Homo sapiens) (P41240 2-450 limits assumed): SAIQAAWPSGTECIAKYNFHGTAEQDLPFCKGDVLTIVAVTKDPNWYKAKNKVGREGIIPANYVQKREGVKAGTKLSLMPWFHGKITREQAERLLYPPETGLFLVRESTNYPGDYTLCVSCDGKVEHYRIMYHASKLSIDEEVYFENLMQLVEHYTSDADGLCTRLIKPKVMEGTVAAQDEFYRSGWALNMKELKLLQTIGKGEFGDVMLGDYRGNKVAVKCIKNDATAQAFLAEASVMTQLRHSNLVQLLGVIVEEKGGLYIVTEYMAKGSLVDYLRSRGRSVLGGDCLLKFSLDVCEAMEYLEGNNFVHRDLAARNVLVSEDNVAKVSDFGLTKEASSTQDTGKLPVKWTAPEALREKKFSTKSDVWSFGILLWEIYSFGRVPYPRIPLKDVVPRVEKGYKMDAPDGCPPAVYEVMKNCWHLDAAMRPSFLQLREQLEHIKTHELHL
Sequence of Dual specificity protein kinase CLK2 (Homo sapiens) (P49760 whole entry, looked up): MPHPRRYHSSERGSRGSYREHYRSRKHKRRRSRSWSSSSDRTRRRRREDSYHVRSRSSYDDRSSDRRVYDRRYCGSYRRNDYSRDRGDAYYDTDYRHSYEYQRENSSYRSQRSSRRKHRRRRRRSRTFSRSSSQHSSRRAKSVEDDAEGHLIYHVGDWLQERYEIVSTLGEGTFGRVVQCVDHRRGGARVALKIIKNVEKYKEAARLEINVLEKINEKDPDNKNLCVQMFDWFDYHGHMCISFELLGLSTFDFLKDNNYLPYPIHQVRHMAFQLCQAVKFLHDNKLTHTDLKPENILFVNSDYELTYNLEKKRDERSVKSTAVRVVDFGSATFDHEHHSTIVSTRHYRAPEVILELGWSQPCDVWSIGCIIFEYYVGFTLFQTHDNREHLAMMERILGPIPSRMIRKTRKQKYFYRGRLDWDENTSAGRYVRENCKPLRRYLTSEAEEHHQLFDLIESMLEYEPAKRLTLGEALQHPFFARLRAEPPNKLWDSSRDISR
Sequence of Serine/threonine-protein kinase Chk2 (Homo sapiens) (O96017 whole entry): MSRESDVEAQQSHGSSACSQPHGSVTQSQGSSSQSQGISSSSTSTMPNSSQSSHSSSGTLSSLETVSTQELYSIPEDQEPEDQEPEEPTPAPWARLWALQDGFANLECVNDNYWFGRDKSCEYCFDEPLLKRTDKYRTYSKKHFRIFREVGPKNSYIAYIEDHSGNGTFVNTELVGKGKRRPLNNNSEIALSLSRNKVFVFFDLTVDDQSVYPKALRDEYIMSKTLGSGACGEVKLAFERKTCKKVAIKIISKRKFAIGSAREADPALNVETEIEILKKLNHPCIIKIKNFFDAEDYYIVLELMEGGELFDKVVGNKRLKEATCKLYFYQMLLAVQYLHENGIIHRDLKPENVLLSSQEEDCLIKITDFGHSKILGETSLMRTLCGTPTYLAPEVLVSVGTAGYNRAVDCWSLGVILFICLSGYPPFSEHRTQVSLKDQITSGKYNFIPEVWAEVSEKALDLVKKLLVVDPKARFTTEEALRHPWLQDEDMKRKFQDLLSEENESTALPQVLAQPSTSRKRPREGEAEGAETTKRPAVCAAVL

Usually residual activity stands for the signal under treatment as a percentage of the control signal. Take `CCOC(=O)c1c(C)[nH]c(/C=C2\C(=O)Nc3ccccc32)c1C`: the residual activity is 90% in assay [1]; 92% in assay [2]; 45% in [3]; 34% in assay [4]; 88% in [5]; 81% in [6]. Further, the residual activity in assay [7] came to 77%; in [8], 62%; in assay [9] it was 77%; in [10], 118%; in assay [11], 131%; in assay [12] it was 89%. In addition, the residual activity in assay [13] was determined as 95%; in [14], 95%; in assay [15], 82%; in assay [16] it was 73%.
Take `N#C/C(=C\c1ccc(O)c(O)c1)C(=O)NCc1ccccc1`: the residual activity is 89% in [3]; 73% in assay [4]; 80% in assay [7]; 87% in assay [8]; 129% in assay [11]; 100% in assay [12]. Further, the results for the residual activity in assay [14] and in assay [15] were 80% and 82%, respectively.
In the case of `COc1ccc(-c2cnc3c(-c4ccsc4)cnn3c2)cc1`, the residual activity came out at 87% in assay [1]; 95% in assay [2]; 98% in assay [5]; 92% in [6]; 80% in assay [15]; 61% in assay [16]. Also, in assay [17], the residual activity was determined as 98%.
Turning to `CN([C@@H](Cc1ccc(OS(=O)(=O)c2cccc3cnccc23)cc1)C(=O)N1CCN(c2ccccc2)CC1)S(=O)(=O)c1cccc2cnccc12`, the residual activity in assay [4] is 79%; in assay [6], 73%.
As to `CCN1/C(=C/C(C)=O)Sc2ccc(OC)cc21`, the residual activity worked out at 69% in assay [5]; 21% in assay [6]; 29% in assay [7]; 4% in assay [8]; 20% in assay [13]; 6% in assay [14]. In addition, the values for the residual activity in assay [15] and in assay [16] were 77% and 40%, respectively.
`Oc1cccc(-c2nc(N3CCOCC3)c3oc4ncccc4c3n2)c1`: the residual activity in assay [1] worked out at 93%; in assay [2], 100%; in assay [3], 100%; in assay [4], 68%; in assay [5], 90%; in [6], 98%. Further, the residual activity in [7] amounted to 83%; in assay [8], 72%; in assay [9] it was 89%; in assay [10], 124%; in [11], 140%; in assay [12], 79%. The residual activity came out at 118% in assay [13], 89% in [14], 79% in assay [15] and 30% in [16].
Regarding `O=c1cc(N2CCOCC2)oc2c(-c3ccccc3)cccc12`, the residual activity in assay [9] came to 54%; in assay [10] it was 12%; in assay [12], 42%.
As for `O=c1c(-c2ccc(F)cc2)c(-c2ccncc2)[nH]n1-c1ccc(Cl)cc1`, the residual activity in assay [18] came out at 100%; in [19], 100%; in assay [3], 43%; in assay [4], 33%; in assay [6], 62%; in assay [7], 44%. For the same molecule, the residual activity in [8] was 5%; in [13] it was 122%; in assay [14], 101%; in assay [16] it was 81%.
Turning to `c1ccc(-c2cnc(Nc3ccc(OCCN4CCCC4)cc3)s2)cc1`, the residual activity in assay [18] was found to be 26%; in assay [19], 4%; in assay [7] it was 81%; in assay [8] it was 54%; in assay [11], 127%; in assay [12], 81%. Moreover, the residual activity in assay [14] was determined as 30%.
Regarding `Fc1ccc(-c2nc3n(c2-c2ccncc2)CCS3)cc1`, the residual activity in assay [3] was 92%; in assay [4], 88%; in [5], 86%; in [6], 28%; in assay [7], 3%; in assay [8], 1%. Besides, the residual activity in assay [9] is 99%; in [10] it was 98%; in assay [15], 97%; in assay [16], 86%.
Consider `O=C1Nc2ccccc2/C1=C\c1c(Cl)[nH]c2ccccc12`, for which the residual activity in [18] was 80%; in assay [19], 34%; in assay [3], 75%; in assay [4] it was 41%; in assay [7] it was 85%; in [8], 51%. For the same molecule, the figures for the residual activity in assay [16] and in assay [17] were 76% and 99%, respectively.
As to `COc1ccc(CNC(=O)Nc2ncc([N+](=O)[O-])s2)cc1`, the residual activity in assay [19] was determined as 5%; in assay [4], 77%; in assay [13] it was 102%; in assay [14], 105%; in [20], 81%; in assay [17] it was 74%.
As to `O=C(Nc1ccc(Cl)cc1)c1ccccc1NCc1ccncc1`, the residual activity in [13] is 120%; in assay [14], 99%.
For the molecule `CC(C)(C)c1nc2c3ccc(F)cc3c3c(=O)[nH]ccc3c2[nH]1`, the residual activity amounted to 37% in assay [1]; 24% in assay [2]; 2% in assay [3]; 1% in assay [4]; 56% in [9]; 63% in [10]. Moreover, the residual activity in assay [11] worked out at 100%; in assay [12], 34%; in [13], 34%; in assay [14], 50%; in assay [15], 68%; in [16], 13%.
As to `CC(C)[C@H](CO)Nc1nc(Nc2cc(N)cc(Cl)c2)c2ncn(C(C)C)c2n1`, the residual activity in assay [3] was found to be 67%; in assay [4], 30%; in [7], 74%; in [8], 26%; in assay [10] it was 93%; in [11], 120%. Further, the results for the residual activity in assay [12] and in assay [17] were 96% and 73%, respectively.
For the molecule `O=C1Cc2c([nH]c3ccc(Br)cc23)-c2ccccc2N1`, the residual activity in [1] worked out at 77%; in [2] it was 53%; in [6], 71%; in assay [7] it was 80%; in assay [8], 68%; in [9], 79%. Further, the residual activity came to 55% in [10]; 92% in assay [12]; 80% in [13]; 56% in assay [14]; 78% in [15]; 67% in assay [16]. Moreover, the residual activity in assay [17] came to 81%.
Turning to `Cn1c2ccccc2c2c3c(c4c5ccccc5n(CCC#N)c4c21)CNC3=O`, the residual activity turned out to be 36% in assay [19]; 2% in assay [1]; 0% in assay [2]; 25% in assay [3]; 15% in assay [4]; 70% in assay [7]. In addition, the residual activity is 48% in assay [8]; 103% in assay [10]; 129% in assay [11]; 96% in assay [12]; 1% in assay [16]; 107% in assay [20]. Besides, in [17], the residual activity was 102%.
Take `CC(C)N(CCC(=O)c1ccc2ccccc2c1)Cc1ccccc1`: the residual activity amounted to 100% in assay [3], 72% in [4], 82% in assay [5] and 74% in assay [15].
Turning to `COc1ccc(COc2ccc(Cc3cnc(N)nc3N)cc2OC)cc1`, the residual activity in assay [11] came out at 110%; in [12], 74%; in assay [13], 108%; in assay [14] it was 100%; in [16], 3%.
